Measured values taken from ChEMBL document CHEMBL4513141, “CO-ADD screening of NIH (USA) - Clinical Collection” (2021).
Entries with a potency or affinity are not part of this list.

Key:
Staphylococcus aureus = conditions: Concentration 20 uM; ASSAY_TEST Inhibition of Bacterial Growth; detection method Absorption (OD600); MEDIA CAMHB; plate type 384well; NBS; CORNING #3640; time 18 hr
Escherichia coli = conditions: Concentration 20 uM; ASSAY_TEST Inhibition of Bacterial Growth; detection method Absorption (OD600); MEDIA CAMHB; plate type 384well; NBS; CORNING #3640; time 18 hr

Row | SMILES | Inhibition (Staphylococcus aureus) | Inhibition (Escherichia coli)
1 | O.O=P1(N(CCCl)CCCl)NCCCO1 (stereo not drawn) [CYCLOPHOSPHAMIDE] | 2.64% | 1.99%
2 | CC(C)C(=O)Nc1ccc([N+](=O)[O-])c(C(F)(F)F)c1 [FLUTAMIDE] | 10.52% | 4.1%
3 | C[C@H](CCC(=O)O)[C@H]1CC[C@H]2[C@@H]3C(=O)C[C@@H]4CC(=O)CC[C@]4(C)[C@H]3CC(=O)[C@]12C [DEHYDROCHOLIC ACID] | 8.43% | 9.29%
4 | Nc1nc2ccc(Cl)cc2c2nc(-c3ccco3)nn12 [CGS-15943] | 11.02% | 5.2%
